In PubChem BioAssay (EPA / NIEHS):
Inconclusive results are not listed. Activity calls are given as the source filed them. How the source made its calls, unless noted: active means hit-call score of the fitted dose curve at least 0.9, where 1 is the maximum; inconclusive means response in the unintended direction; inactive means score below 0.9.

Each compound was assayed against human Thyroid Receptor alpha (THRa1), THRA (gene 7067) (UniProt P10827) (assay: ATG_THRa1_TRANS: Attagene TRANS-FACTORIAL HepG2 Assay for human Thyroid Receptor alpha (THRa1) (AID 2283014)). Conditions: not given.
Method in brief: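 Transient HepG2 transfection, NR-Gal4 chimera driving GAL4-UAS reporters; 24 h compound exposure; total RNA, oligo(dT) RT, PCR, fluorescent primer extension, capillary electrophoresis. Upward direction vs DMSO control.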

human Thyroid Receptor alpha (THRa1), THRA (gene 7067), sequence (P10827 whole entry, looked up, the tested form may be a part): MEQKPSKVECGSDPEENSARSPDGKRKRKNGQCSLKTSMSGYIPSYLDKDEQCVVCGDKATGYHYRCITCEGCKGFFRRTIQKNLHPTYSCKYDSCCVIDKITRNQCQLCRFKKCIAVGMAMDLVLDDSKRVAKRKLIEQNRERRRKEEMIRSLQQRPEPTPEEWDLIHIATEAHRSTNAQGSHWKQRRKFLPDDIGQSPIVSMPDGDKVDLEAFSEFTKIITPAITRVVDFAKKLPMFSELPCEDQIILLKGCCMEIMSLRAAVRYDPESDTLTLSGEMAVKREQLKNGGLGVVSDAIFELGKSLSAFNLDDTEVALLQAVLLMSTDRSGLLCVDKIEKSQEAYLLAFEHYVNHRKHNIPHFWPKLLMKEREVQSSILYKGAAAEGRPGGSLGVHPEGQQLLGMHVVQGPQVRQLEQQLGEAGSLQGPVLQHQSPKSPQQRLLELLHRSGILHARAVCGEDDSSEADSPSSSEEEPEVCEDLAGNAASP

Structure (SMILES)	outcome
CC1(C)C(=O)N(Br)C(=O)N1Cl	inactive
O=c1[nH]c(=O)n([C@H]2CCCO2)cc1F	inactive
CCC(C(=O)NC(N)=O)c1ccccc1 (stereo not given)	inactive
C=CC(=O)OCCOCCOCC	inactive
CCN(CC)CCOC(=O)c1ccc(N)cc1	inactive
NC(N)=NC(=O)c1nc(Cl)c(N)nc1N	inactive
OCCOc1cccc(OCCO)c1	inactive
CCCCOCCOCCOCCOCCO	inactive
CC(=O)O[C@H](CC(=O)[O-])C[N+](C)(C)C	inactive
CC(C)(CO)[N+](=O)[O-]	inactive
O=C(O)CCCCCCCCCCC(=O)O	inactive
O=[N+]([O-])c1ccc(C=Cc2ccc([N+](=O)[O-])cc2S(=O)(=O)O)c(S(=O)(=O)O)c1	inactive
O=S(=O)(O)NC1CCCCC1	inactive
C=CC(=O)OCCn1c(=O)n(CCOC(=O)C=C)c(=O)n(CCOC(=O)C=C)c1=O	inactive
CC1CC(OC(=O)c2ccccc2O)CC(C)(C)C1 (stereo not given)	inactive
CCCCO	inactive
O=C(O)c1ccc(C(=O)O)cc1	inactive

Structure (SMILES)	outcome
COc1ccc(O)cc1	inactive
NC(=O)Nc1ccc(Cl)cc1	inactive
CCCCCCCCC	inactive
CC(C)C1CCC(O)CC1 (stereo not given)	inactive
CCCC(=O)OCCC(C)CCC=C(C)C (stereo not given)	inactive
CNCCO	inactive
CCC(C)CCCC(C)(C)O (stereo not given)	inactive
CSc1nc(NC2CC2)nc(NC(C)(C)C)n1	inactive
BrC1CCC(Br)C(Br)CCC(Br)C(Br)CCC1Br (stereo not given)	inactive
CC1(C)[C@H](C(=O)OCc2cccc(Oc3ccccc3)c2)[C@@H]1C=C(Cl)Cl	inactive
Cc1ccc2n[nH]nc2c1	inactive
OCCCCCO	inactive
O=c1cc(-c2ccccc2)oc2cc(O)cc(O)c12	inactive
C=C[C@@H](C)CCC=C(C)C	inactive
C=CC(C)(CCC=C(C)C)OC=O (stereo not given)	inactive
FC1(F)C(F)(F)C(F)(F)C2(F)C(F)(C1(F)F)C(F)(F)C(F)(F)C1(F)C(F)(F)C(F)(F)C(F)(F)C(F)(F)C12F (stereo not given)	inactive

These compounds were tested on E-selectin (Homo sapiens) (UniProt P16581) (assay: BSK_3C_Eselectin: BioMAP Diversity Plus: 3C Assay for Eselectin Biomarker Activity (AID 2283015; active means hit-call score of the fitted dose curve at least 0.9, where 1 is the maximum; inactive means score below 0.9;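 on outcome: cell surface E-selectin protein quantified by ELISA 24 h after dosing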)). Conditions: primary human endothelial cells (HUVEC); actives raise or lower the signal.
Method in brief: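 HUVEC, 3C stimulation; compound exposure 24 h; E-selectin by ELISA; gain- or loss-of-signal fitted bidirectionally vs DMSO baseline.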

E-selectin (Homo sapiens), sequence (P16581 whole entry, looked up): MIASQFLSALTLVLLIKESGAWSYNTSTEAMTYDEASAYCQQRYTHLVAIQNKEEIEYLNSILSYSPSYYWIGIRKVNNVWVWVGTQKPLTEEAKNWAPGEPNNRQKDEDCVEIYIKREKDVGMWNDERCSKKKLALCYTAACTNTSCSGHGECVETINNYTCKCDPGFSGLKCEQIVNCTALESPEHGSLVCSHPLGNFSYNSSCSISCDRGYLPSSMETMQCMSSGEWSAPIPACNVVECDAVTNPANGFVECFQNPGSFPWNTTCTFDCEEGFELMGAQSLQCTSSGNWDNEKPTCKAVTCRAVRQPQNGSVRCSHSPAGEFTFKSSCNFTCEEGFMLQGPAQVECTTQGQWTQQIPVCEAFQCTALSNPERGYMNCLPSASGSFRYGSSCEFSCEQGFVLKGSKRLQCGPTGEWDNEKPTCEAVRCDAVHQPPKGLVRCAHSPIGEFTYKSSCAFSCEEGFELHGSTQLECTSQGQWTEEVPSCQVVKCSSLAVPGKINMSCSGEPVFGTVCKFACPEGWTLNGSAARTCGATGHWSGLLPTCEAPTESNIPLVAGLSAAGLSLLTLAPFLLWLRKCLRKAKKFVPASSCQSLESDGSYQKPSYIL

Structure (SMILES)	outcome	AC50
O=[N+]([O-])c1cc(C(F)(F)F)ccc1Cl	inactive	–
O=C1OC2(c3cc(Br)c(O)c(Br)c3Oc3c2cc(Br)c(O)c3Br)c2c(Cl)c(Cl)c(Cl)c(Cl)c21	–	5.06 µM (active)
O=P(c1ccccc1)(c1ccccc1)c1ccccc1	inactive	–
BrC1CCC(Br)C(Br)CCC(Br)C(Br)CCC1Br (stereo not given)	inactive	–
CCCCC(CC)COC(=O)/C=C\C(=O)OCC(CC)CCCC (stereo not given)	inactive	–
Cc1ccc2n[nH]nc2c1	inactive	–
CC[Si](OC(C)=O)(OC(C)=O)OC(C)=O	inactive	–
